Screens: PubChem, NMMLSC
Avidin bead fluor – compound fluoresces at 488/530 nm on avidin beads. compound fluorescence 488/530 nm, flow cytometry; stronger effect = higher value. fluorescence (KMESF) at 10 µM. 220,000 compounds, 0.38% hits. AID 1775; in the data active = fluorescence above about 47
RGS16-Gao – modulates binding between human RGS16 and Galphao; O15492+P09471; bead-based flow cytometry RGS16-Galphao binding, fluorescence; actives lie on both sides; binding response (% of control), % at 10 µM; 220,000 compounds, 0.38% hits; AID 1441; call rule not given here;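 note: Galphao activated by GDP with aluminum fluoride before binding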
Target sequence (O15492 whole entry, looked up): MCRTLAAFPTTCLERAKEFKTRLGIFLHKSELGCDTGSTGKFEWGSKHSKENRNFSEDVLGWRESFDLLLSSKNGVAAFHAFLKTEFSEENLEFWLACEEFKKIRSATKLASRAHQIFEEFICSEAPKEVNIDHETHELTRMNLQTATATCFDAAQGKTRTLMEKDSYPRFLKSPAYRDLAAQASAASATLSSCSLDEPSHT
Target sequence (P09471 whole entry, looked up): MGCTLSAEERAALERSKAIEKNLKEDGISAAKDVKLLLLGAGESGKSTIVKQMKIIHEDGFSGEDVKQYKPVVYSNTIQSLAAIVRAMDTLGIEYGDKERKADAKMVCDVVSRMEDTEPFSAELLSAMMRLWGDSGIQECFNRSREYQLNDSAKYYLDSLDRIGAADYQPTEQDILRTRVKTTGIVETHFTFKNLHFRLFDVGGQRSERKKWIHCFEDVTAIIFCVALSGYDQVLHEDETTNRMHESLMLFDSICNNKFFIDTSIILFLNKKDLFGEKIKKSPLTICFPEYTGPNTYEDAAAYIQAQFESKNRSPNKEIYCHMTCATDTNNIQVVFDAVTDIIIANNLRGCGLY
RGS8-Gao reg – regulators of human RGS8-Galphao interaction; 220,000 compounds, 0.34% hits; response (percent of control binding), % at 10 µM; AID 1423; multiplexed bead flow cytometry, RGS8-Galphao binding; actives lie on both sides; in the data active = response below about 60% or above about 140%; inactive = in between;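 note: Galphao activated as the GDP aluminium fluoride complex binding bead-coupled RGS8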
Target sequence (P09471 whole entry, looked up): as above
GSH bead fluor – compound fluoresces at 488/530 nm on GSH beads | fluorescence (KMESF) at 10 µM | 190,000 compounds, 0.25% hits | GSH beads flow cytometry, compound fluorescence 488/530 nm; stronger effect = higher value; in the data active = fluorescence above about 89;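 note: glutathione beads carrying GST-tagged Bcl family fusion proteins plus one bare bead set; values are compound well signal with DMSO vehicle wells as background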
RGS4-Gao reg – human RGS4-Galphao interaction regulation; AID 1415; P09471; binding response (% of control), % at 10 µM; 220,000 compounds, 0.33% hits; Multiplexed bead flow cytometry, RGS4-Galphao binding; actives lie on both sides; in the data active = binding response below about 49% or above about 150%; inactive = in between;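 note: fluorescent Galphao activated with aluminum fluoride binding bead-coupled RGS4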
RGS7-Gao reg – modulates binding of RGS7 to human Galphao; Multiplexed bead flow cytometry; actives lie on both sides; AID 1439; 220,000 compounds, 0.35% hits; binding response (% of control), % at 10 µM; in the data active = binding response below about 49% or above about 150%; inconclusive = no clear call, values can overlap the other calls; inactive = in between;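 note: fluorescent Galphao held in activated GDP-AlF4 state binding bead-coupled RGS7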
Active calls of the source: *; u = inconclusive; x = no result given; [ ] = remark or other dose. The list is not random: actives were taken first. Their share in the collection is about 1.2%.

SMILES | Avidin bead fluor | RGS16-Gao | RGS8-Gao reg | GSH bead fluor | RGS4-Gao reg | RGS7-Gao reg
CC1CCN(C(=O)C2CCN(S(=O)(=O)c3cc(Cl)ccc3Cl)CC2)CC1 | 6 | 105 | 104 | x | 105 | u
Cc1cc(C)n(-c2ncnc3sc(C)c(C)c23)n1 | 53* | 114 | 103 | 14 | 109 | 105
COC1=C(OC)c2ccccc2C(C(=O)O)N/C1=C(/C)Nc1ccncc1 (stereo unspecified) | 9 | 102 | 101 | 267* | 101 | 102
CCCCSc1ncc(C(=O)OCC)c(N)n1 | 4 | 101 | 102 | 129* | 101 | 96
CCCS(=O)(=O)N1CCN(Cc2c[nH]c3ccccc23)CC1 | 10 | 102 | 104 | 21 | 103 | 103
COc1ccc(OCCNS(=O)(=O)c2ccc3oc4ccccc4c3c2)cc1 | 10 | 110 | 100 | 10 | 103 | 103
Cc1cc2nc(-c3ccc(SCC(=O)Nc4ccc5c(c4)OCCO5)nc3)[nH]c2cc1C | 53* | 101 | 101 | 11 | 101 | 109
O=C(C1CCCO1)N1CCN(Cc2c(O)ccc3ccccc23)CC1 (stereo unspecified) | 61* | 101 | 100 | 16 | 104 | 113
O=C(CC1Sc2ccccc2NC1=O)Nc1ccccc1[N+](=O)[O-] (stereo unspecified) | 8 | 65 | 89 | 13 | 97 | 92
O=C(O)/C=C/c1cn(-c2ncc(C(F)(F)F)cc2Cl)c2ccccc12 | 12 | 118 | 104 | 46 | 102 | 102
Cc1ccc(NC(=O)CN(C)CC(=O)Nc2cccc(F)c2)cc1S(=O)(=O)N1CCCCCC1 | 16 | 117 | 101 | 73 | 117 | 112
O=C(OCC(=O)N1CCCc2ccccc21)c1cccc(S(=O)(=O)N2CCc3ccccc32)c1 | 23 | 107 | 106 | 11 | 99 | 102
CC(C)C(c1nnnn1Cc1ccc(F)cc1)N1CCN(c2ccc(O)cc2)CC1 (stereo unspecified) | 20 | 102 | 95 | 10 | 99 | 102
Cc1cc(C(=O)CNCc2ccco2)c(C)n1-c1ccc(F)cc1 | 8 | 101 | 103 | 248* | 106 | 108
CC(=O)OCC1(C)CN(c2ccccc2)NC1=O (stereo unspecified) | 10 | 100 | 99 | 14 | 100 | u
O=C(C1CCC(C(=O)N2CCCCC2)CC1)N1CCCCC1 (stereo unspecified) | 16 | 103 | 102 | 32 | 99 | 101
O=C(O)C1CC=CCC1C(=O)NCc1ccc2c(c1)OCO2 (stereo unspecified) | 4 | 104 | 103 | 102* | 98 | 100
Cc1cc(C)nc(NS(=O)(=O)c2ccc(NC(=S)NC(=O)CC(C)C)cc2)n1 | 118* | 270*[activator] | 108 | 20 | 208*[activator] | 194*[activator]
CC(C)=CC(=O)OCC(=O)Nc1ccccc1Cl | 7 | 99 | 98 | 266* | 98 | 101
Cc1nc(C(=O)N2CCc3c([nH]c4ccccc34)C2c2cc(F)ccc2F)cs1 (stereo unspecified) | 13 | 133 | 126 | 16 | 141 | 141
COc1ccc(OC)c(S(=O)(=O)NC(N)=NCCc2ccccc2)c1 | 8 | 101 | 101 | 21 | 104 | 104
COc1ccc(/C=C(\NC(=O)c2ccccc2)C(=O)NNC(=O)CCN2CCOCC2)cc1 | 13 | 102 | 101 | 25 | 99 | 99
O=C(NCc1ccccn1)C(C(=O)c1ccc(F)cc1)n1ccccc1=O (stereo unspecified) | 56* | 101 | 101 | 18 | 104 | 110
COc1ccc(OCCSc2nnc(-c3ccccc3)n2N)cc1 | 63* | 101 | 99 | 28 | 104 | 118
O=C(O)c1cc(NCc2ccc(F)cc2)ccc1N1CCOCC1 | 6 | 107 | 101 | 36 | 99 | 100
SMILES | Avidin bead fluor | RGS16-Gao | RGS8-Gao reg | GSH bead fluor | RGS4-Gao reg | RGS7-Gao reg
Cc1ccc(C(CCN(Cc2ccccc2)C(=O)c2ccco2)c2ccco2)cc1 (stereo unspecified) | 11 | 103 | 101 | 6 | 96 | 96
CSc1c[n+]2c(n1C)CCC2 | 52* | 108 | 101 | 11 | 106 | 113
CNC(=O)COC(=O)c1cc(SC)ccc1Cl | 20 | 103 | 100 | 13 | 102 | u
O=C(Nc1ccc(Cl)cc1)/C(=C/c1ccc([N+](=O)[O-])cc1)c1nc2ccccc2s1 | 10 | 99 | 96 | 16 | 99 | 105
CCOC(=O)/C(C#N)=C(C)/C=C1\Sc2ccccc2N1CC | 70* | 97 | 93 | 8 | 106 | 131
CC(=O)Nc1ccc(S(=O)(=O)NCC(=O)NC(C)c2ccc(S(N)(=O)=O)cc2)cc1 (stereo unspecified) | 11 | 96 | 95 | x | 98 | u
COc1ccc(OCCN(C)Cc2ccccc2)cc1 | 10 | 94 | 100 | 49 | 97 | 93
O=C(CN1C(=O)c2ccccc2C1=O)Nc1ccc(S(=O)(=O)N2CCOCC2)cc1 | 3 | 97 | 101 | 10 | 98 | 100
COc1ccccc1Cn1[nH]nnc1=S | 3 | 90 | 97 | x | 97 | u
CC(C)(C)OC(=O)NC(CO)c1cn([C@@H](Cc2cc3ccccc3[nH]2)C(=O)N2CCN(C(=O)OC(C)(C)C)CC2)nn1 (stereo partly specified) | 5 | 101 | 97 | 19 | 102 | 101
O=C(Cc1c[nH]c2ccccc12)NC1(C(=O)NC2CCCC2)CCCCC1 | 9 | 103 | 102 | 13 | 99 | 101
CCSc1ncnc2sc(C)c(C)c12 | 4 | 77 | 99 | 6 | 102 | 101
O=C(NN1CCOCC1)C12CC3CC(CC(C3)C1)C2 | 15 | 108 | 101 | 5 | 101 | 97
Cc1cc(S(=O)(=O)N2CCN(c3ccccc3C)CC2)ccc1F | 5 | 106 | 104 | 23 | 102 | 102
Cc1ccc(NC(=O)COC(=O)C(NS(=O)(=O)c2ccc(Cl)cc2)C(C)O)cc1 (stereo unspecified) | 6 | 178 | 129 | 16 | 118 | 112
CCCSCCCNC(=O)Cn1cc2c(n1)CCCCC2 | 3 | 47 | 56* | 18 | 49* | 43*
S=C1CCC(c2ccc(Br)cc2)=NN1c1ccccc1 | 11 | 110 | 96 | x | 91 | u
COc1ccc(/C=N/n2c(C)cc(C)c(C(N)=O)c2=O)cc1 | 7 | 99 | 95 | 255* | 93 | 92
CCn1c(CSc2nc3ccccc3s2)nnc1SCC(=O)c1ccc(O)c(O)c1 | 4 | 65 | 76 | 268* | 68 | 67
Cc1ccc(C2=NN(CCC(=O)NCc3ccc4c(c3)OCO4)C(=O)CC2)cc1 | 32 | 119 | 97 | 226* | 115 | 115
O=C(CSc1nnc(-c2ccc(S(=O)(=O)N3CCCC3)cc2)o1)NCc1ccccc1 | 7 | 103 | 100 | 113* | 96 | 101
COc1ccc(CCN(C)Cc2ccc(OC)c(OCc3ccccc3)c2)cc1OC | 50* | 106 | 106 | 32 | 106 | 127
